Screens deposited in PubChem by several laboratories.
Hits are enriched below; roughly 3.1% of the tested compounds scored in any of these assays.
ATG4B inhibitor = inhibitors of human ATG4B cysteine protease; hit rate 0.51% among 340,000; inhibition, % at 8.33 µM; AID 504462; ATG4B cleavage of LC3-PLA2, NBD-HPC fluorescence, 1 h; in the data active = inhibition above about 40%
Target sequence (Q9Y4P1 whole entry, looked up): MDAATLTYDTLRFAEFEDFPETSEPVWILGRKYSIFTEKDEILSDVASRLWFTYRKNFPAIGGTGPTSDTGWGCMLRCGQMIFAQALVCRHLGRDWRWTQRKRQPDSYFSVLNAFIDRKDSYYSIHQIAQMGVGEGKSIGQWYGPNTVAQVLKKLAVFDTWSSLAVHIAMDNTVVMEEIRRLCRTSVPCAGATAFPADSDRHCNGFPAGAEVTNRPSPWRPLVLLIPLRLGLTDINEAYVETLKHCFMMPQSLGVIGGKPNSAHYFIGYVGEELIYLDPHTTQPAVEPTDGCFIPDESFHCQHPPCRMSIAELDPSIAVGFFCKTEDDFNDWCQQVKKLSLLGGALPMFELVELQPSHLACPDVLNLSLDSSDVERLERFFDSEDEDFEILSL
Mot1-301 SUMO = SUMOylation pathway inhibition by Mot1-301 growth rescue; S. cerevisiae Mot1-301 growth rescue, ATP luminescence, 38.5C; percent above DMSO median, 100 means doubled; growth rescue, % at 18.8 µM; hit rate 1% among 320,000;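 active = every valid replicate shows activation above 250% relative to neutral control wells; inactive = the rest, any valid replicate at or below 250%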
FAS-TE inh = FAS thioesterase (human) inhibition; P49327; recombinant FAS-TE, OMFH fluorogenic substrate, fluorescence endpoint; inhibition, % at 15 µM; hit rate 0.67% among 360,000;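 active = compounds whose normalised, plate-corrected inhibition of enzyme fluorescence in the single-dose primary screen is 50% or more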
Calb FLC = C. albicans growth modulation with fluconazole. C. albicans CaCi-2 (fluconazole-resistant clinical isolate) + fluconazole, Alamar Blue growth, 48 h. AID 1979. hit rate 0.57% among 300,000. growth inhibition, % (no concentration beside the values);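 active = growth inhibition above about 58% in most replicates, limit read from the data, passing the limit was not always enough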;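 also: all wells also contain fluconazole at 8 µg/ml as a sub-toxic cotreatment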
NadD block = blocks S. aureus nicotinate mononucleotide adenylyltransferase; purified NadD enzyme, colorimetric absorbance read-out; hit rate 0.78% among 360,000; inhibition, % at 20 µM; AID 602399; in the data active = inhibition above about 26%
A number is an active result; i = inactive; nt = no result shown; ! = not confirmed by another sample.

SMILES | ATG4B inhibitor | Mot1-301 SUMO | FAS-TE inh | Calb FLC | NadD block
CN(C)c1ccc(/C=N/N=C2/NC(=O)/C(=C/c3ccc([N+](=O)[O-])cc3)S2)cc1 | i | i | i | nt | 50
O=C(Nc1cc(S(=O)(=O)N2CCOCC2)ccc1N1CCCCC1)c1ccccc1 | i | i | i | nt | i
Cc1ccc2nc(NC(=O)CN(C)S(=O)(=O)c3ccc(Br)s3)sc2c1 | i | i | i | i | i
O=S(=O)(NN=C1CCCCCCC1)c1ccccc1 | nt | nt | i | nt | i
Cc1ccc([N+](=O)[O-])cc1S(=O)(=O)Nc1cccc(-c2ccc(N3CCOCC3)nn2)c1 | i | i | i | i | i
Nc1nnc(/C=C/c2ccccc2)s1 | i | i | i | i | i
COc1ccc(-c2nnc(S/C(=C/c3ccc(Cl)cc3)C(=O)O)o2)cc1 | i | 679 | i | i | i
Cc1ccc(CNC(=O)CNC(=O)c2ccc(C(C)(C)C)cc2)n1C | i | i | i | nt | i
O=C(NCc1ccco1)c1ccccc1NS(=O)(=O)c1ccc(Br)s1 | i | i | i | 108 | i
CC(C)C[C@@H](CN1CCC[C@@H]1CN1C(=S)NC[C@@H]1Cc1ccc(O)cc1)N1C[C@H](Cc2ccc(O)cc2)N(CC2CCCCC2)C1=S | nt | nt | i | nt | 42
Cc1cccc(C(O)c2ncc(-c3cccc(C(F)(F)F)c3)[nH]2)c1C (configuration not stated) | nt | nt | i | nt | i
C/C(=N\NC(=O)C(O)c1ccccc1)c1ccc(Br)s1 (configuration not stated) | i | i | i | i | i
O=C1C(Cc2ccccc2)Nc2ncnc(N3CCc4ccccc4C3)c2N1Cc1ccccc1 (configuration not stated) | i | i | i | nt | 39.8
O=C(c1ccc(-c2cccc(C(F)(F)F)c2)o1)N1CCCCCCC1 | i | 533 | i | i | i
CN1CCN(S(=O)(=O)c2ccc(SCCOc3ccccc3)nc2)CC1 | i | i | i | i | i
N[C@@H](Cc1cc(I)c(Oc2cc(I)c(O)c(I)c2)c(I)c1)C(=O)O | 44.9 | i | nt | nt | nt
Cc1cccc(/C=C/C(=O)c2cc(Br)ccc(=O)c2O)c1 | i | i | i | 99.6 | i
N[C@@H](Cc1cc(I)c(Oc2ccc(O)c(I)c2)c(I)c1)C(=O)O | 84.4! | i | i | nt | 58.3!
Cc1cc(O)cc2c1C(c1ccc(F)cc1)CC1(CC(C)(C)NC(=S)N1)O2 (configuration not stated) | i | i | i | i | i
Cc1ccc([C@H]2C(C(=O)O)=CC[C@@H](c3ccc(Cl)cc3)N2S(=O)(=O)c2ccccc2C)cc1 | i | 341.5 | i | nt | i
CCn1c(CN2CCCCCC2=O)nnc1SCc1cnc(-c2ccccc2)s1 | i | i | i | 78.3 | i
O=S(=O)(NC1CCN(Cc2ccccc2)CC1)c1ccc2ccccc2c1 | i | 321.5 | i | i | i
O=C(NC(=S)NNC(=O)c1cnccn1)c1ccc(Cl)cc1 | i | i | i | 94.4 | i
O=[N+]([O-])c1ccc(C=CC=Cc2ccccc2)cc1 | nt | nt | i | nt | i
CCCC[C@@H]1C=C(C(=O)O)[C@H](c2ccc(CC)cc2)N1S(=O)(=O)c1ccc(C)cc1 | i | nt | i | nt | i
SMILES | ATG4B inhibitor | Mot1-301 SUMO | FAS-TE inh | Calb FLC | NadD block
COC(=O)[C@@]1(Sc2ccc(C)cc2)CC(=O)N[C@@H]1c1ccco1 | nt | nt | i | nt | i
O=C(Nc1cccc(NC(=O)c2ccccc2Cl)c1)c1ccc([N+](=O)[O-])o1 | i | i | i | 80 | i
CC1(C)CC2(C)CC(=O)C1C(C(=O)O)C2C(=O)O (configuration not stated) | nt | nt | i | nt | i
NS(=O)(=O)c1ccc(NC(=S)NC2CC2)cc1 | i | 691.4 | i | i | i
O=C(O)C[C@H](O)C[C@H](O)/C=C/c1c(C2CC2)nc2ccccc2c1-c1ccc(F)cc1 | nt | nt | nt | 102.9 | nt
Cc1cc(C)c2c(c1)NC(c1cc3c(cc1Br)OCO3)C1CC=CC21 (configuration not stated) | i | i | i | i | 36.5
O=C1NC2(CCC3(CC2)OCCO3)NN1c1ccccc1 | i | i | i | 120 | i
CSc1nc(Cl)c(C#N)c(-c2ccc(C)cc2)n1 | i | i | i | 81.3 | i
Cc1cccc(NC(=O)NC2CCCCCCC2)c1 | i | i | i | 124 | i
CC(C)NC(=O)C(=O)NCCCN1CCOCC1 | i | i | i | i | i
CC1CCN(S(=O)(=O)c2ccc3c(c2)C(=NO)c2cc(S(=O)(=O)N4CCC(C)CC4)ccc2-3)CC1 | i | i | i | nt | i
CCN1/C(=C/c2sc(-c3ccccc3C)c[n+]2C)Sc2ccccc21 | i | nt | i | 106 | i
CCOC(=O)C1=CN(Cc2cccc(F)c2)S(=O)(=O)N(CC)C1c1ccc(C(F)(F)F)cc1 (configuration not stated) | i | nt | i | nt | i
O=C(O)C1CCC(NSc2ccccc2[N+](=O)[O-])CC1 (configuration not stated) | i | i | i | i | i
O=C1NC(=O)/C(=C/c2ccc(-c3cc(C(=O)O)ccc3Cl)o2)S1 | i | i | i | i | i
CN(C)CCN1C(=O)C(=O)/C(=C(/O)c2ccc(S(=O)(=O)N3CCOCC3)cc2)C1c1ccccc1 (configuration not stated) | i | 315 | i | i | i
CN(C)c1ccc(CNC(=O)CCS(=O)(=O)c2ccc3c(c2)oc(=O)n3C)cc1 | i | i | i | i | i
COC(=O)[C@@]1(Cc2ccccc2)[C@H]2C(=O)N(Cc3ccccc3)C(=O)[C@H]2[C@H]2CN=C(SC)N21 | i | nt | i | nt | i
Cc1cc(C)c(NC(=O)CNC(=O)CN(C)Cc2ccc(Br)s2)c(C)c1 | i | i | i | nt | i
COc1ccc(C2=CC(=O)C[C@H](c3ccc(Cl)cc3)C2)cc1 | i | i | i | nt | i
COc1ccc(CN2CSC(=S)N(Cc3ccc(OC)cc3)C2)cc1 | i | 328 | i | i | i
O=C(Nc1ccccc1)Nc1cc(OCC(F)(F)F)cc(OCC(F)(F)F)c1 | i | nt | 51.9 | i | i
COc1ccc(-c2nc(-c3ccccc3)nc(Cl)c2C#N)cc1 | i | i | i | i | i
